2 compounds from PubChem BioAssay (EPA / NIEHS) can be followed below.

A word on the AC50: it is the midpoint of the concentration-response curve, whichever way the signal moves.

Results filed as inconclusive are left out. The source made the active and inactive calls. The calls were made as follows, unless noted: active = hit-call score of the fitted dose curve at least 0.9, where 1 is the maximum; inactive = score below 0.9.

Test [1] is described as follows: CCTE_Mundy_HCI_Cortical_NOG_NeuriteCount: CCTE's Neurite Outgrowth Assay in rat cortical cells for Neurite Count, Mundy Lab (AID 2284212).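 Also: cells fixed about two days after chemical exposure began.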 A digest of the protocol:
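Rat cortical primary cells; compound added 2 h post-plating, 1/10 dilution of working solution. Anti-betaIII-tubulin/AF488 ICC; ArrayScan neurite count vs DMSO.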

A short description of test [2]: CCTE_Mundy_HCI_Cortical_NOG_NeuriteLength: CCTE's Neurite Outgrowth Assay in rat cortical cells for Neurite Length, Mundy Lab (AID 2284213). An outline of the steps: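 First, rat primary cortical cells were plated and, 2 h later, given test chemical as a 1/10 dilution. Finally, βIII-tubulin immunostaining enabled automated imaging of neurite length.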
A short description of test [3]: CCTE_Mundy_HCI_Cortical_NOG_NeuronCount: CCTE's Neurite Outgrowth Assay in rat cortical cells for Neuron Count, Mundy Lab (AID 2284236; active = hit-call score of the fitted dose curve at least 0.9, where 1 is the maximum;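 also: neurons counted by imaging betaIII-tubulin and Hoechst stained cortical cells; cells exposed to compound for about 48 hours before fixation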). A digest of the protocol:
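Read-out: neuron number by high-content imaging of betaIII-tubulin (Alexa Fluor-488) and Hoechst-labelled rat primary cortical cells.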

The nature of test [4]: CCTE_Mundy_HCI_Cortical_NOG_BPCount: CCTE's Neurite Outgrowth Assay in rat cortical cells for Branch Point Count, Mundy Lab (AID 2284237). A digest of the protocol: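 Measured 50.33 h after dosing, this morphology endpoint uses rat primary cortical cultures labelled for betaIII-tubulin. Branch points are quantified by high-content imaging, with DMSO as negative control and baseline.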

For the next test, the system named is IYD (gene 389434). In words: CCTE_GLTED_hIYD: CCTE's human Iodotyrosine Deiodinase (xIYD) Inhibition Assay, Great Lakes Toxicology and Ecology Division (GLTED) Lab (AID 2284317; active = hit-call score of the fitted dose curve at least 0.9, where 1 is the maximum;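 also: cell-free human IYD enzyme made in baculovirus insect cells; iodide freed from monoiodotyrosine measured by cerium arsenite color change at 420 nm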). A digest of the protocol: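 Deiodination of MIT by insect-cell-produced human IYD is measured after a 3 h incubation with test chemical. Free iodide passes through a Dowex column and accelerates Sandell-Kolthoff Ce4+ reduction, read at 420 nm; run in triplicate.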

As for `CCN(CC)CCCC(C)Nc1nc(C)cc(Nc2ccc3nc(C)cc(N)c3c2)n1` (stereo not given), the result in test [1], in test [2], in test [3] and in test [4] was inactive.

For the compound `N[C@@H](Cc1ccc(O)c([N+](=O)[O-])c1)C(=O)O`, the AC50 in the test with IYD (gene 389434) was 25.3 nM (active).
